Our source for the inhibition values is PubChem BioAssay AID623870 (Broad Institute, 2012).

Out of some 390,000 compounds screened, about 2,600 (0.67%) were called active.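 How the source made its calls: active means mean inhibition of replicates at least 50% and at least half of replicates each reaching 50%; inconclusive means half or more replicates reach 50% but mean below 50%; inactive means the rest.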 Only a selection was taken, and actives are over-represented in it overall.

The target of this assay is Transforming acidic coiled-coil-containing protein 3 (Homo sapiens) (UniProt Q9Y6A5). The assay is described as follows: disruptors of ARNT/TACC3 protein interaction, primary screen, biochemical, AlphaScreen, single concentration (AID 623870).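 Further: 0% = complete ARNT plus TACC3 wells and 100% = ARNT alone without TACC3.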 Conditions: AlphaScreen His-ARNT PAS-B/GST-TACC3 binding, luminescence; at 9.99 µM; active compounds read high. On the technique in general: Alpha assays give light when donor and acceptor beads are brought close together.
As to `O=C(Cc1ccccn1)N1CCCCN2[C@H](C1)[C@H](c1ccc(-c3ccccc3F)cc1)[C@@H]2CO`, the inhibition (commonly the drop in the measured response relative to a control, in per cent) is 10.9% (inactive).
Regarding `C/C=C/c1ccc([C@H]2[C@H](CO)N3CCCCN(C(=O)Cc4ccncc4)C[C@@H]23)cc1`, the inhibition was 1.93% (inactive).
Then `O=c1[nH]c(=O)n(CCc2ccccc2)c(O)c1/C=N/N1CCOCC1`, with 0.078% (inactive).
Under `COc1ccc(-c2ccc([C@H]3[C@H](CO)N4CCCCN(C(=O)Cc5ccncc5)C[C@@H]34)cc2)cc1` stands -8.67% (inactive); under `O=C1N=c2ccccc2=C/C1=C\c1c(O)[nH]c(=S)[nH]c1=O`, 37% (active); under `Cc1cccc(-n2c(O)c(/C=N/N3CCOCC3)c(=O)[nH]c2=S)c1`, -0.608% (inactive).
As to `CC(C)c1ccc(-n2c(O)c(/C=N/N3CCOCC3)c(=O)[nH]c2=S)cc1`, the inhibition was 6.63% (inactive).
Then `O=C(N/N=C/c1c(O)n(Cc2ccccc2)c(=O)[nH]c1=O)c1ccccc1`, with 70.1% (active); and `CCC(C)n1c(O)c(/C=N/Nc2nc3c(c(=O)n(C)c(=O)n3C)n2C)c(=O)[nH]c1=S` (stereo not given), with 65.4% (active).
Then `O=C(N/N=C/c1c(O)n(C2CC2)c(=S)[nH]c1=O)c1ccccc1Cl`, with 68.5% (active); and `O=C(Cc1ccccc1)N1CCCCN2[C@H](C1)[C@H](c1ccc(C#CC3(O)CCCC3)cc1)[C@@H]2CO`, with -2.57% (inactive); and `OC[C@@H]1[C@H]2c3ccccc3NC[C@H]2N1Cc1cccnc1`, with 5.28% (inactive).
Then `O=C(Cc1ccccc1)N1CCCCN2[C@H](CO)[C@H](c3ccc(C#Cc4ccccc4)cc3)[C@H]2C1`, with 3.71% (inactive); and `COc1ccccc1N=Nc1c(O)[nH]c(=S)[nH]c1=O`, with -1.81% (inactive).
Regarding `O=C(Cc1ccncc1)N1CCCCN2[C@@H](CO)[C@H](c3ccc(C#CC4(O)CCCC4)cc3)[C@@H]2C1`, the inhibition was -1.41% (inactive).
Then `CCc1nnc(NS(=O)(=O)c2ccc(N=Cc3c(O)n(-c4ccccc4)c(=O)[nH]c3=O)cc2)s1`, with -4.6% (inactive); and `CCOC(=O)[C@@H]1[C@@H]2NC(=O)N[C@@]1(C)Oc1ccccc12`, with 1.64% (inactive).
Under `O=C(O)[C@@H]1[C@@H](CO)[C@@H]2Cn3c(ccc(-c4ccccc4F)c3=O)[C@H]1N2C(=O)c1cccnc1` stands 8.55% (inactive).
With `COC(=O)[C@H]1[C@H](CO)[C@H]2Cn3c(ccc(-c4cccc(F)c4)c3=O)[C@@H]1N2Cc1ccccc1`, the inhibition is -0.694% (inactive).
Then `C[C@@H]1CN([C@H](C)CO)C(=O)CCCn2cc(nn2)CO[C@@H]1CN(C)C(=O)Oc1cccc2ccccc12`, with -8.62% (inactive); and `COc1cccc(-c2ccc3n(c2=O)C[C@@H]2[C@@H](CO)[C@H](C(=O)O)[C@H]3N2C(=O)c2cnccn2)c1`, with -0.13% (inactive).
Then `O=c1[nH]c(=O)n(-c2ccc(F)cc2)c(O)c1C=NCCN1CCCCC1`, with -1.3% (inactive); and `Cc1ccc2c(c1)=C/C(=C\c1c(O)[nH]c(=O)[nH]c1=O)C(=O)N=2`, with 13.7% (inactive).
Then `O=C(N/N=C/c1c(O)n(C2CC2)c(=S)[nH]c1=O)c1ccccc1`, with 62.7% (active); and `CC/C(=N\NC(=O)c1ccccc1O)c1c(O)n(Cc2ccccc2)c(=O)[nH]c1=O`, with 6.78% (inactive).
With `CCCCC(=O)N/N=C/c1c(O)n(-c2ccccc2)c(=O)[nH]c1=O`, the inhibition was 65.6% (active).
Consider `COc1ccccc1-n1c(O)c(C=NC2CC2)c(=O)[nH]c1=O`, for which the inhibition was 4.19% (inactive).
`O=c1[nH]c(=S)n(C2CC2)c(O)c1/C=N/N1CCOCC1`: the inhibition is -0.873% (inactive).
On to `COc1ccc(C#Cc2ccc([C@H]3[C@H](CO)N4CCCCN(C(=O)Cc5ccccc5)C[C@@H]34)cc2)cc1`, for which the inhibition was -4.42% (inactive).
Then `COC(=O)[C@@H]1[C@@H](CO)[C@@H]2Cn3c(ccc(C4=CCCCC4)c3=O)[C@H]1N2CC1CC1`, with -4.97% (inactive).
